From the supplement of paper PMC10981050
Where “and” joins values, the source holds several entries; their conditions need not be identical. Identical values can stand only once. Counter-ions that a name gives are not always drawn.

Assays:
Test in all cases: cell viability relative to vehicle control; higher = less cytotoxic
K562 = conditions: 10 µM; SRSF2 genotype: SRSF2 wt/wt
How it was run: (§1)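 Mutant clones made by CRISPR editing and their isogenic wild-type counterparts, from four leukaemia lines, were exposed to a single 10 µM dose of each library compound for 48 h. The supernatant was then removed and CellTiter-Glo luminescence was read. Viability was reported as percent of the on-plate vehicle control.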

MARIMO = conditions: 10 µM
How it was run: as §1

MOLM14 = conditions: 10 µM
How it was run: as §1

OCI-AML2 = conditions: 10 µM
How it was run: as §1

SMILES	cell viability (K562)	cell viability (MARIMO; SRSF2 genotype: SRSF2 P95H/wt)	cell viability (MARIMO; SRSF2 genotype: SRSF2 wt/wt)	cell viability (MOLM14; SRSF2 genotype: SRSF2 P95H/wt)	cell viability (MOLM14; SRSF2 genotype: SRSF2 wt/wt)	cell viability (OCI-AML2; SRSF2 genotype: P95H/wt)	cell viability (OCI-AML2; SRSF2 genotype: wt/wt)
O=C1NC(=O)[C@@H](c2cn3c4c(cccc24)CCC3)[C@@H]1c1c[nH]c2ccccc12 [ARQ 197 (Tivantinib)]	37%	6.87%	9.91%	17.9%	4.13%	12.1%	15.4%
Nc1cc(N)c(N)cc1N	69.4%	104%	109%	96.3%	105%	103%	103%
O=c1cc(-c2ccc(O)c(O)c2O)oc2ccccc12	69.2%	98.5%	87.9%	81.8%	68.4%	108%	105%
O=C(CCCCCCNC(=O)c1cnc(N(c2ccccc2)c2ccccc2)nc1)NO	52.1%	17.6%	35.3%	2.73%	2.08%	0.54%	1.52%
Cc1coc2c1C(=O)C(=O)c1c-2ccc2c1CCCC2(C)C [Tanshinone IIA (Tanshinone B)]	52.2%	98.2%	89%	88.8%	79.7%	84.1%	83.3%
COc1cc([C@@H]2c3cc4c(cc3[C@@H](O[C@@H]3O[C@@H]5CO[C@@H](C)O[C@H]5[C@H](O)[C@H]3O)[C@H]3COC(=O)[C@H]23)OCO4)cc(OC)c1O [Etoposide (VP-16)]	82%	7.2%	6.84%	15.3%	4.31%	13%	14.8%
CCN(C)S(=O)(=O)Nc1ccc(F)c(C(=O)c2c[nH]c3ncc(-c4cnc(C5CC5)nc4)cc23)c1F	59.2%	83.6%	87.5%	79.3%	92.7%	91.5%	84.7%
O=C(NC1CC1)c1cc(-c2cccs2)on1 [Isoxazole 9 (ISX-9)]	53.5%	58.5%	63%	46.8%	35.5%	74.8%	74.7%
Cn1cc(-c2ccc(F)c(C(F)(F)F)c2)nc1C1CCN(c2ncnc3[nH]ncc23)CC1	86% and 80.8%	88.3% and 83.6%	96.6% and 99.4%	92.3% and 80.4%	95.3% and 97.3%	85.9% and 77.1%	92.6% and 79.5%
O=C1[C@H](Cc2ccc(O)cc2)N2C(=O)CCN(C(=O)NCc3ccccc3)[C@H]2CN1Cc1cccc2ccccc12	47% and 37.9%	60.6% and 53.5%	59.4% and 48.2%	63.6% and 52%	43.8% and 35.6%	54.4% and 45.4%	42.3% and 36.8%
COc1ccc(N2C(=O)/C(=C\c3ccc([N+](=O)[O-])s3)SC2=S)cc1	66.2%	71.8%	52.8%	36.7%	58.2%	0.66%	5.17%
NC(=O)Nc1sc(-c2ccc(F)cc2)cc1C(N)=O	79.8%	56.3%	50%	20.5%	11%	20.2%	26.5%
CN(c1ncccc1CNc1nc(Nc2ccc3c(c2)CC(=O)N3)ncc1C(F)(F)F)S(C)(=O)=O	27.9% and 21.1%	10.2% and 11.6%	3.77% and 4.68%	0.98% and 1.3%	0.43% and 0.45%	1.6% and 2.15%	13% and 13.3%
COc1cc2ncnc(Nc3ccc(F)c(Cl)c3)c2cc1OCCCN1CCOCC1 [Gefitinib (ZD1839)]		63.4%	63.1%	39.7%	45.2%	53.4%	50.9%
CC(Nc1nc(N2CCCC2)nc2ccccc12)c1ccccc1 (centres undefined) [Importazole]	29.2%	46.3%	64.7%	51.2%	48.2%	51.8%	58.2%
COc1cc2/c(=N/c3ccc(Br)cc3F)nc[nH]c2cc1OCC1CCN(C)CC1 [Vandetanib (ZD6474)]	41%	83%	97.2%	57.6%	68.6%	77.3%	75.4%
O=C(O)C(=O)O.[NH-]C1CCCCC1[NH-].[Pt+2] (centres undefined) [Oxaliplatin (Eloxatin)]	72.8%	22%	62%	56.1%	48.2%	23.8%	62.9%
CCS(=O)(=O)N1CCN(c2ccc(Nc3ncc(C(N)=O)c(NC4CC4)n3)cc2)CC1	63.2%	65.2%	63.1%	7.8%	8.15%	12.1%	15.5%
Oc1ccc2c(c1)OC[C@]1(O)Cc3cc(O)c(O)cc3[C@H]21 [Brazilin]	85.9%	46.3%	11.3%	40.4%	45.2%	73.2%	77.5%

SMILES	cell viability (K562)	cell viability (MARIMO; SRSF2 genotype: SRSF2 P95H/wt)	cell viability (MARIMO; SRSF2 genotype: SRSF2 wt/wt)	cell viability (MOLM14; SRSF2 genotype: SRSF2 P95H/wt)	cell viability (MOLM14; SRSF2 genotype: SRSF2 wt/wt)	cell viability (OCI-AML2; SRSF2 genotype: P95H/wt)	cell viability (OCI-AML2; SRSF2 genotype: wt/wt)
Nc1nc(N)c2nc(-c3ccccc3)c(N)nc2n1 [Triamterene]	33%	98.2%	101%	93.7%	101%	101%	101%
CCn1cc(C(=O)O)c(=O)c2c(N)c(F)c(NC3CCCCC3)cc21	80.6%	94.2%	125%	106%	117%	120%	136%
C[C@H](CS)C(=O)N1CCC[C@H]1C(=O)O [Captopril (Capoten)]		103%	106%	102%	102%	97.7%	97.8%
O=C(O[C@@H]1Cc2c(O)cc(O)cc2O[C@H]1c1cc(O)c(O)c(O)c1)c1cc(O)c(O)c(O)c1 [Gallocatechin gallate]	71%	91.1%	91.7%	77.3%	67.3%	94.1%	87.8%
CCOc1ccn(-c2ccc(F)cc2)c(=O)c1C(=O)Nc1ccc(Oc2ccnc(N)c2Cl)c(F)c1	42%	69.1%	82.8%	11.3%	6.04%	20.9%	28.1%
CNC(=O)c1ccccc1Oc1nc(Nc2cc(OC)c(OC)c(OC)c2)ncc1Br	90.6%	52.5%	55.3%	8.58%	5.16%	11.6%	19%
C[C@@H](NC(=O)c1ncnc(N)c1Cl)c1ncc(C(=O)Nc2cc(C(F)(F)F)c(Cl)cn2)s1	51.4%	54.7%	58.1%	86.1%	95.3%	66.9%	69.8%
Cc1cc(C)c(Nc2ccnc(Nc3ccc(C#N)cc3)n2)c(C)c1 [Dapivirine (TMC120)]	45.5%	86%	70.6%	75%	81.1%	69%	31.3%
C[C@@H]1CCN(C(=O)CC#N)C[C@@H]1N(C)c1ncnc2[nH]ccc12	99.6% and 112%	97.6% and 104%	99.8% and 112%	85.3% and 95.7%	104%	96.5% and 99.1%	93.8% and 101%
CNC(=O)c1ccccc1Nc1nc(Nc2ccc(N3CCOCC3)cc2OC)ncc1Cl	113%	44.3%	39.6%	9.8%	6.5%	13.3%	20.4%
O=C(Cc1cccc(OC(F)(F)F)c1)Nc1ccc(CCCCc2nnc(NC(=O)Cc3ccccn3)s2)nn1	58.5%	23.7%	21.2%	44.3%	53.4%	20.1%	24.8%
Cc1cc(N2C[C@@H](C)N[C@@H](C)C2)ncc1-c1ccc(-c2nc3c(ccn3C)c(=O)[nH]2)cc1	59%	79.6%	76.4%	0.95%	1.53%	5.67%	3.85%
COc1cc(O)cc(O)c1C(=O)C=Cc1ccccc1 [Cardamonin]	77.8%	54.5%	70.9%	33.1%	74.1%	52.6%	51.2%
COc1cc(-c2cc(-c3ccc(N4CCNCC4)cc3)cnc2C)cc(OC)c1OC	31.1%	46.2%	46.9%	37.1%	31.9%	17.7%	29.3%
O=C(CCCCCCNC(=O)c1cnc(N(c2ccccc2)c2ccccc2Cl)nc1)NO [Citarinostat (ACY-241)]	47.4%	8.12%	20.9%	2.1%	1.84%	0.7%	1.25%
NC(CO)C(=O)NNCc1ccc(O)c(O)c1O (centres undefined) [Benserazide HCl]	80.2%	103%	95.5%	85.3%	71.6%	94.2%	99.5%
COc1cccc(-c2ccc(NC(=O)C3=C(C(=O)O)CCC3)c(F)c2)c1 [Vidofludimus]	93.2%	115%	120%	114%	108%	112%	112%
CC=C(C)C(=O)OC1C(OC(C)=O)C2(CO)C(O)CC3(C)C(=CCC4C5(C)CCC(OC6OC(C(=O)O)C(OC7OC(CO)C(O)C(O)C7O)C(O)C6OC6OC(CO)C(O)C(O)C6O)C(C)(CO)C5CCC43C)C2CC1(C)C (centres undefined) [Escin]	48.9%	90.1%	90.1%	53.3%	67.9%	23.9%	31.4%
COc1cc2nccc(Oc3ccc(NC(=O)Nc4ccc(F)cc4F)c(F)c3)c2cc1OC	93.5%	109%	112%	25.1%	19.4%	40.2%	51.5%
